Inconclusive results are not listed. Calls of active or inactive are those of the source. Unless noted, the call rests on the fitted dose curve; in most records, active means well fitted curve in the direction sought with a large enough effect in the repeat runs; inconclusive means weak or mixed curves; inactive means no such curve, though single readings can be large; an effect the other way counts as inactive or inconclusive.
Tests used:
[1] = qHTS assay for small molecule agonists of the p53 signaling pathway (AID 651631; calls by dose curve; further: nearly all actives have a fitted effect of over 15% in size)
In short: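 We treat p53RE-bla HCT-116 cells with compounds for 16 h at 37 °C, add LiveBLAzer B/G FRET substrate for 2 h at room temperature, and measure fluorescence intensity.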

[2] = qHTS assay for small molecules that induce genotoxicity in human embryonic kidney cells expressing luciferase-tagged ATAD5 (AID 651632); further: nearly all actives have a fitted effect of over 15% in size
In short: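 Concentration-response screen for ATAD5 upregulation in HEK293T luciferase reporter cells; 16 hr treatment at 37C, then luminescence after 30 min with Amplite at room temperature.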

[3] = qHTS assay for small molecule agonists of the p53 signaling pathway - cell viability (AID 651633; calls by dose curve;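 further: p53RE-bla HCT reporter cells with a stable beta-lactamase p53 reporter; series mostly up to about 83 µM; nearly all actives have a fitted effect of over 30% in size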)
In short: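 p53RE-bla cells, seeded at 4,000 per well and rested 5 h at 37 C/5% CO2, received compounds in DMSO for 16 h at 37 C. CellTiter-Glo was then added, and luminescence was read after 30 min at room temperature to gauge cytotoxicity.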

[4] = qHTS assay for small molecules that induce genotoxicity in human embryonic kidney cells expressing luciferase-tagged ATAD5 - cell viability (AID 651634; calls by dose curve; further: nearly all actives have a fitted effect of over 25% in size)
In short: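 15.5 hr compound or vehicle exposure of HEK293T cells expressing luciferase-tagged ATAD5 at 37C; live-cell protease activity is read by fluorescence after 30 min of CellTiter-Fluor.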

[5] = qHTS assay for small molecule disruptors of the mitochondrial membrane potential - cell viability (AID 720634; calls by dose curve;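 further: human HepG2 liver cancer cells; series mostly up to about 83 µM; nearly all actives have a fitted effect of over 20% in size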)
In short: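 In this qHTS format, HepG2 cells plated overnight were pinned with compound, incubated 1 hr, and assayed for ATP luminescence with CellTiter-Glo after m-MPI dye addition.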

[6] = qHTS assay for small molecule disruptors of the mitochondrial membrane potential (AID 720635)
In short: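 HepG2 cells (2,000/well) attached overnight at 37C, then took compound for 1 hr at 37C, 5% CO2. Mito-MPS dye was added for 30 min; fluorescence was read at 490/535 nm (monomers) and 540/590 nm (aggregates).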

[7] = qHTS assay to test for compound auto fluorescence at 590 nm (red) in HepG2 cells (AID 720674)
In short: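 Rose Bengal sodium served as the red fluorophore standard. HepG2 monolayers (overnight attachment, MEM with 10% FBS) were exposed to test compounds for 1 hr at 37 C and read at Ex 540/Em 590 nm.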

[8] = qHTS assay to test for compound auto fluorescence at 535 nm (green) in HepG2 cells (AID 720675)
[9] = qHTS assay to test for compound auto fluorescence at 460 nm (blue) in HEK293 cells (AID 720678)
In short: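 Triamterene serves as the blue fluorophore standard. Compound signal at 405/460 nm is read in HEK293 wells (2,000 cells, 10% dialyzed FBS) after overnight treatment at 37C.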

[10] = qHTS assay to test for compound auto fluorescence at 590 nm (red) in HEK293 cells (AID 720679)
In short: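 We plated HEK293 cells in 10% dialyzed FBS medium, let them adhere for 4-5 hr, then added 23 nL compound. Overnight at 37C and 5% CO2 preceded fluorescence measurement at 540/590nm.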
On the % scale 0 is the no-effect control and ±100 the full control effect.

CC1(CO)CN(c2ccccc2)NC1=O (stereo not given)
inactive: outcome [1] | Potency [2] | outcome [3] | Potency [4] | outcome [5] | Potency [6] | outcome [7] | outcome [8] | outcome [9] | outcome [10]

O=C1CCCC(=O)O1
inactive: outcome [1] | Potency [2] | outcome [3] | Potency [4] | outcome [5] | Potency [6] | outcome [7] | outcome [8] | outcome [9]

O=C(OCc1ccccc1)C(=O)OCc1ccccc1
inactive: outcome [1] | Potency [2] | outcome [3] | Potency [4] | outcome [5] | Potency [6] | outcome [7] | outcome [8] | outcome [9] | outcome [10]

COc1cc(NS(=O)(=O)c2ccc(N)cc2)nc(OC)n1
inactive: outcome [1] | Potency [2] | outcome [3] | Potency [4] | outcome [5] | Potency [6] | fluorescence, relative to Rose Bengal [7] -0.297% [at 18.6 µM] | fluorescence, % of fluorescein control [8] -0.149% [at 18.6 µM] | fluorescence, % of triamterene [9] 0.216% [at 18.6 µM]

CC(C)CCCC(C)(C)O
inactive: outcome [1] | Potency [2] | outcome [3] | Potency [4] | outcome [5] | Potency [6] | outcome [7] | outcome [8] | outcome [9] | outcome [10]

CC(COC(C)(C)C)OCCCO (stereo not given)
inactive: outcome [1] | Potency [2] | outcome [3] | Potency [4] | outcome [5] | Potency [6] | outcome [7] | outcome [8] | outcome [9] | outcome [10]

CC(=O)NCc1c(I)c(NC(C)=O)c(I)c(C(=O)O)c1I
inactive: outcome [1] | Potency [2] | outcome [3] | Potency [4] | outcome [5] | Potency [6] | outcome [7] | outcome [8] | outcome [9] | outcome [10]

CC(=O)/C=C/C1C(C)=CCC(C)C1(C)C (stereo not given)
inactive: outcome [1] | Potency [2] | outcome [3] | Potency [4] | outcome [5] | Potency [6] | outcome [7] | outcome [8] | outcome [9]

CCc1ccc(C=O)cc1
inactive: outcome [1] | Potency [2] | outcome [3] | Potency [4] | outcome [5] | Potency [6] | outcome [7] | outcome [8] | outcome [9]

O=C(CS(=O)Cc1ccco1)NC/C=C\COc1cc(CN2CCCCC2)ccn1 (stereo not given)
inactive: outcome [1] | Potency [2] | outcome [3] | Potency [4] | outcome [5] | Potency [6] | outcome [7] | outcome [8] | outcome [9] | outcome [10]

CC(C)C[C@H](NC(=O)CNC(=O)[C@H](Cc1ccc(O)cc1)NC(=O)[C@H](CO)NC(=O)[C@H](Cc1c[nH]c2ccccc12)NC(=O)[C@H](Cc1cnc[nH]1)NC(=O)[C@@H]1CCC(=O)N1)C(=O)N[C@@H](CCCN=C(N)N)C(=O)N1CCC[C@H]1C(=O)NCC(N)=O (stereo in doubt)
inactive: outcome [1] | Potency [2] | outcome [3] | Potency [4] | outcome [5] | Potency [6] | outcome [7] | outcome [8] | outcome [9] | outcome [10]

C=Cc1ccccn1
inactive: outcome [1] | Potency [2] | outcome [3] | Potency [4] | outcome [5] | Potency [6] | outcome [7] | outcome [8] | outcome [9] | outcome [10]

CC(C)CC(=O)O
inactive: outcome [1] | Potency [2] | outcome [3] | Potency [4] | outcome [5] | Potency [6] | outcome [7] | outcome [8] | outcome [9]

C[C@@H]1O[C@@H](O[C@@H]2[C@@H](O)[C@H](OCCc3ccc(O)c(O)c3)O[C@H](CO[C@@H]3O[C@H](CO)[C@@H](O)[C@H](O)[C@H]3O)[C@H]2OC(=O)/C=C/c2ccc(O)c(O)c2)[C@H](O)[C@H](O)[C@H]1O
inactive: outcome [1] | Potency [2] | outcome [3] | Potency [4] | outcome [5] | Potency [6] | outcome [7] | outcome [8] | outcome [9] | outcome [10]

O=C(O)Cc1cn(-c2ccccc2)nc1-c1ccc(Cl)cc1
inactive: outcome [1] | Potency [2] | outcome [3] | Potency [4] | outcome [5] | Potency [6] | outcome [7] | outcome [8] | outcome [9]

Oc1cn2c(n1)Nc1ccc(Cl)c(Cl)c1C2
inactive: outcome [1] | Potency [2] | outcome [3] | Potency [4] | outcome [5] | Potency [6] | outcome [7] | outcome [8] | outcome [9]

c1ccc2nccnc2c1
inactive: outcome [1] | Potency [2] | outcome [3] | Potency [4] | outcome [5] | Potency [6] | outcome [7] | outcome [8] | outcome [9]

CCOC(=O)[C@H](CCc1ccccc1)N[C@@H](C)C(=O)N1C(=O)N(C)C[C@H]1C(=O)O
inactive: outcome [1] | Potency [2] | outcome [3] | Potency [4] | outcome [5] | Potency [6] | outcome [7] | outcome [8] | outcome [9] | outcome [10]

OCCN(CCO)c1cccc(Cl)c1
inactive: outcome [1] | Potency [2] | outcome [3] | Potency [4] | outcome [5] | Potency [6] | outcome [7] | outcome [8] | outcome [9] | outcome [10]

CCCC/C=C\CCCCCCCCCC=O
inactive: outcome [1] | Potency [2] | outcome [3] | Potency [4] | outcome [5] | Potency [6] | outcome [7] | outcome [8] | outcome [9] | outcome [10]

CCOC(=O)/C=C/c1ccccc1
inactive: outcome [1] | Potency [2] | outcome [3] | Potency [4] | outcome [5] | Potency [6] | outcome [7] | outcome [8] | outcome [9]

OCCCCC(O)CO (stereo not given)
inactive: outcome [1] | Potency [2] | outcome [3] | Potency [4] | outcome [5] | Potency [6] | outcome [7] | outcome [8] | outcome [9]

COC(=O)c1ccccc1C(=O)c1ccc(OCCN2CCCCC2)cc1
inactive: outcome [1] | Potency [2] | outcome [3] | Potency [4] | outcome [5] | Potency [6] | outcome [7] | outcome [8] | outcome [9] | outcome [10]

Source: PubChem BioAssay (Tox21)
